# Measured values reported in PMC12670160, “A drug-repurposing screen of FDA- and EMA-approved drugs identifies two NF-κB inhibitors active against eumycetoma” (Journal of Antimicrobial Chemotherapy, 2025).
# Counter-ions that a name gives are not always drawn. Among all 5,300 compounds or so, about 130 (2.5%) showed an effect of 50% or more. This excerpt belongs to a sample that is enriched for strong results.
# System: M. mycetomatis strain mm55
# Settings: primary screen, metabolic activity vs growth control; 96 h, 2 µM; inhibitor
row,Compound,% viability
1,"O=c1[nH]c(=O)n([C@H]2C[C@H](O)[C@@H](CO)O2)cc1F [ONC0002845, floxuridine]",24.01%
2,"CC(C)c1cc(CNc2nc(Nc3cc(C4CC4)[nH]n3)cc(N3CCN(C)CC3)n2)on1 [ONC0000976, xl228]",85.75%
3,"O=C(O)Cc1ccc(CCNS(=O)(=O)c2ccc(Cl)cc2)cc1 [ONC0002194, daltroban]",74.66%
4,"CCCC(=O)Nc1ccc(OCC(O)CNC(C)C)c(C(C)=O)c1 (stereo not drawn) [ONC0003369, acebutolol hydrochloride]",44.26%
5,"C[C@]12C=CC(=O)C=C1CCC1C2[C@@H](O)C[C@@]2(C)C1CC[C@]2(O)C(=O)COC(=O)CCC(=O)O (stereo partly drawn) [ONC0004028, prednisolone hemisuccinate]",62.59%
6,"O=C(O)Cc1ccc(OCCNC[C@H](O)c2ccccc2)cc1 [ONC0001068, zd2079]",36.58%
7,"CCCCCCc1ccc(O)cc1O [ONC0000355, hexylresorcinol]",72.69%
8,"COc1ccc(C[C@H](C)NC[C@@H](O)c2ccc(O)c(NC=O)c2)cc1 [ONC0001548, formoterol]",81.88%
9,"NC(=O)c1cc[n+](CC2=C(C(=O)O)N3C(=O)[C@@H](NC(=O)Cc4cccs4)[C@H]3SC2)cc1 [ONC0005624, cefalonium]",95.75%
10,"[H]/N=C(\N/C(=N/[H])NCCCCCCNC(=N)NC(=N)Nc1ccc(Cl)cc1)Nc1ccc(Cl)cc1 [ONC0000326, chlorhexidine dihydrochloride]",77.24%
11,"COc1ccc(S(=O)(=O)Nc2cc(Cl)cc(Cl)c2OC)cc1N1CCNCC1 [ONC0000041, sb399885]",47.84%
12,"Nc1nc2nn[nH]c2c(=O)[nH]1 [ONC0002792, azaguanine8]",265.7%
13,"CNC(=O)ON(C(C)=O)C(=O)NC [ONC0003740, caracemide]",136.5%
14,"CN1CC[C@@]2(C)c3cc(O)ccc3N(C)[C@@H]12 [ONC0002771, eseroline]",104.2%
15,"N[C@H](CSC(c1ccccc1)(c1ccccc1)c1ccccc1)C(=O)O [ONC0001742, strityllcysteine]",48.39%
16,"CO[C@H]1CC[C@H](N(c2cc(C3=CCCCC3)sc2C(=O)O)C(=O)[C@H]2CC[C@H](C)CC2)CC1 [ONC0000943, vch916]",78.62%
17,"CC(O)COC[C@H]1O[C@@H]2O[C@H]3[C@H](O)[C@@H](O)[C@@H](O[C@H]4[C@H](O)[C@@H](O)[C@@H](O[C@H]5[C@H](O)[C@@H](O)[C@@H](O[C@H]6[C@H](O)[C@@H](O)[C@@H](O[C@H]7[C@H](O)[C@@H](O)[C@@H](O[C@H]8[C@H](O)[C@@H](O)[C@@H](O[C@H]1[C@H](O)[C@H]2O)O[C@@H]8COCC(C)O)O[C@@H]7COCC(C)O)O[C@@H]6COCC(C)O)O[C@@H]5COCC(C)O)O[C@@H]4COCC(C)O)O[C@@H]3COCC(C)O (stereo partly drawn) [ONC0003826, hydroxypropylbetacyclodextrin]",73.6%
18,"CCNC(=O)[C@@H]1CCCN1C(=O)[C@H](CCCNC(=N)N)NC(=O)[C@H](CC(C)C)NC(=O)[C@@H](C)NC(=O)[C@H](Cc1ccc(O)cc1)NC(=O)[C@H](CO)NC(=O)[C@H](Cc1c[nH]c2ccccc12)NC(=O)[C@H](Cc1c[nH]cn1)NC(=O)[C@@H]1CCC(=O)N1 [ONC0002202, alarelin acetate]",212.3%
19,"O=C(CCCN1CCC2(CC1)C(=O)NCN2c1ccccc1)c1ccc(F)cc1 [ONC0000014, spiperone]",87.63%
20,"CC[C@]1(O)C[C@H]2CN(CCc3c([nH]c4ccccc34)[C@@](C(=O)OC)(c3cc4c(cc3OC)N(C)[C@H]3[C@@](O)(C(N)=O)[C@H](O)[C@]5(CC)C=CCN6CC[C@]43[C@@H]65)C2)C1 [ONC0000288, vindesine sulfate]",94.86%

row,Compound,% viability
1,"OCCN1CCN(CCCN2c3ccccc3Sc3ccc(C(F)(F)F)cc32)CC1 [ONC0003193, fluphenazine hydrochloride]",105.7%
2,"Oc1c(Cl)cc(Cl)c2cccnc12 [ONC0002821, chloroxine]",92.76%
3,"COc1ccc(CCO[C@@H]2CCCC[C@H]2N2CC[C@@H](O)C2)cc1OC [ONC0001796, vernakalant hydrochloride]",98.02%
4,"Cc1cn([C@@H]2C[C@@H](O)[C@H](CO)O2)c(=O)[nH]c1=O [ONC0004416, telbivudine sebivo tyzeka]",98.41%
5,"CC(=O)N[C@H]1[C@H]([C@H](O)[C@H](O)CO)OC(C(=O)O)=C[C@@H]1N=C(N)N [ONC0004525, zanamivir relenza]",62.68%
6,"Nc1nc(=O)n([C@H]2C[C@H](O)[C@@H](CO)O2)cc1F [ONC0004119, 5fluoro2deoxycytidine]",7.324%
7,"C[C@]12CC[C@@H]3c4ccc(O)cc4CC[C@H]3[C@@H]1CC[C@@H]2O [ONC0000707, estradiol]",85.31%
8,"CCCN1C[C@@H](NS(=O)(=O)N(CC)CC)C[C@@H]2Cc3c(O)cccc3C[C@H]21 [ONC0000942, quinagolide hydrochloride]",65.37%
9,"CCCCOc1ccc(CC(=O)NO)cc1 [ONC0000683, bufexamac]",91.55%
10,"Oc1c(I)cc(I)c2cccnc12 [ONC0000463, iodoquinol]",67.55%
11,"CCCC[C@H](NC(C)=O)C(=O)N[C@H]1CC(=O)NCCCC[C@@H](C(=O)O)NC(=O)[C@H](Cc2c[nH]c3ccccc23)NC(=O)[C@H](CCCN=C(N)N)NC(=O)[C@@H](Cc2ccccc2)NC(=O)[C@H](Cc2cnc[nH]2)NC1=O [ONC0002156, bremelanotide acetate]",73.73%
12,"CCOC(=O)[C@H](CCc1ccccc1)N[C@@H](C)C(=O)N1CCC[C@H]1C(=O)O [ONC0000561, enalapril maleate]",109.8%
13,"CC(Nc1ncnc2nc[nH]c12)c1cc2ccc(F)cc2nc1-c1ccccn1 (stereo not drawn) [ONC0004426, amg319]",156.7%
14,CC(C)(C)c1ccc(S(=O)(=O)/C=C/C#N)cc1 [bay117085],1.843%
15,"O=C(NCCN1CCC2(CC1)C(=O)NCN2c1cccc(F)c1)c1ccc(F)c(F)c1 [ONC0004390, ml298]",135.4%
16,"CCCCN(CCCC)CC(O)c1cc(Cl)cc2c1-c1ccc(Cl)cc1/C2=C/c1ccc(Cl)cc1 (stereo not drawn) [ONC0000941, lumefantrine]",75.53%
17,"CCCC[C@H](C)C[C@H](O)/C=C/[C@H]1[C@H](O)CC(=O)[C@@H]1CCCC/C=C/C(=O)O [ONC0005482, limaprost]",96.34%
18,"CCOC(=O)N1CSCC1C(=O)O (stereo not drawn) [ONC0002766, 3ethyl thiazolidine34dicarboxylate]",97.19%
19,"O=C(COc1ccc(C(=O)c2ccccc2)cc1)NC1CCN(Cc2ccccc2)CC1 [ONC0000156, adiporon]",92.46%
